We go through 40 molecules from PubChem BioAssay (EPA / NIEHS).

SMILES strings stand for the structures. Activity calls are given as the source filed them. The calls were made as follows: active = hit-call score of the fitted dose curve at least 0.9, where 1 is the maximum; inactive = score below 0.9.

By AC50 is commonly meant the midpoint of the concentration-response curve, whichever way the signal moves.

The target in this assay is Myc proto-oncogene protein (Homo sapiens) (UniProt P01106). The assay is described as follows: ATG_Myc_CIS: Attagene CIS-FACTORIAL HepG2 Assay for human Myelocytomatosis (Myc) Proto-Oncogene Transcription Factor (AID 2282990). The following applies: HepG2, Attagene cis-reporter transcription factor activity; actives raise or lower the signal. The procedure: ATG_CIS is a cell-based, multiplexed-readout assay that uses HepG2, a human liver cell line, with measurements taken at 24 hours after chemical dosing in a 24-well plate.ATG_Myc_CIS is one of 52 assay component(s) measured or calculated from the ATG_CIS assay. It is designed to make measurements of mRNA induction, a form of inducible reporter, as detected with fluorescence intensity signals by Reverse transcription polymerase chain reaction (RT-PCR) and Capillary electrophoresis technology.Data from the assay component ATG_Myc_CIS was analyzed into 1 assay endpoint. This assay endpoint, ATG_Myc_CIS, was analyzed with bidirectional fitting relative to DMSO as the negative control and baseline of activity. Using a type of inducible reporter, measures of mRNA for gain or loss-of-signal activity can be used to understand the reporter gene at the transcription factor-level as they relate to the gene MYC. Furthermore, this assay endpoint can be referred to as a primary readout, because this assay has produced multiple assay endpoints where this one serves a reporter gene function. To generalize the intended target to other relatable targets, this assay endpoint is annotated to the dna binding intended target family, where the subfamily is basic helix-loop-helix leucine zipper.
Myc proto-oncogene protein (Homo sapiens), sequence (P01106 whole entry, looked up): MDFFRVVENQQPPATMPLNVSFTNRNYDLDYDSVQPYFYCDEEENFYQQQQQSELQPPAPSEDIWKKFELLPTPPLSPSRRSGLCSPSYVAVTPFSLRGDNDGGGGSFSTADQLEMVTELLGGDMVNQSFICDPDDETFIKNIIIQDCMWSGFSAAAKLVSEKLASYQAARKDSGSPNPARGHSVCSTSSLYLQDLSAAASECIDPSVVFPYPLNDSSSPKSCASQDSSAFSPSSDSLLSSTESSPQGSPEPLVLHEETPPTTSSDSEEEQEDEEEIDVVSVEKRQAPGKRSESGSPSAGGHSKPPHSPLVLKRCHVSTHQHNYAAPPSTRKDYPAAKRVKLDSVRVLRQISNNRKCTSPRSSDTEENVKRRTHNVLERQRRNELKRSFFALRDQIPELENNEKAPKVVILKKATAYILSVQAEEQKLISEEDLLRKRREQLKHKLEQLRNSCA
Human liver HepG2 cells are transiently transfected with multiple reporter transcription units (MRTUs) in 6-well plates using FuGene 6 reagent (Roche; 3 ml FuGene/1 mg DNA). The MRTU constructs are regulated by a cis-regulating element (promoter). […] A major difference between the CIS and TRANS system is that in CIS activities of endogenous TFs are measured, whereas the TRANS assay evaluates changes in activities of exogenous, chimeric NR-Gal4 proteins. […] At the end of 24 hour incubation, total RNA was isolated using TriZol reagent (Invitrogen). The isolated RNA is then reverse-transcribed using oligo(dT) primer and Mo-MLV reverse transcriptase (Invitrogen) with DNAse I (Ambion) treatment for 30 min. The one-tenth of the produced cDNA was amplified by PCR using Taq DNA polymerase (Invitrogen) and two reporter sequence-specific primers. The PCR products were fluorescently labeled by primer extension with 6-arboxyfluorescein (6-FAM) 5'-labeled reporter sequence-specific primer (2 min at 95 C, 20 s at 68 C and 10 min at 72 C) and these products were digested with 5U of HpaI (New England Biolabs) for 2h at 37 C. The fragments were purified using Qiaquick PCR columns (Qiagen), analyzed on an ABI 3130xL genetic analyzer (Applied Biosystems) with peak positions identified by using a set of X-rhodamine (ROX)-labeled MapMarker1000 molecular weight standards (BioVentures). The raw capillary electrophoresis data was processed using Attagraph software (Attagene).
Consider `Nc1cc(Cl)cc(C(=O)O)c1Cl`, for which the outcome was inactive.

On to `Nc1ccc(N=Nc2ccccc2)cc1`, for which the outcome was inactive.

As to `[O-][Cl+]O`, the molecule was classed as inactive.

For `CO[C@@H]1[C@H](OC(=O)NC(=O)CCl)CC[C@]2(CO2)[C@H]1[C@@]1(C)O[C@@H]1CC=C(C)C`, the call was inactive.

`CC(C)(C)C(O)(CCc1ccc(Cl)cc1)Cn1cncn1` (stereo not given): the result was inactive.

Regarding `CCC12COCN1COC2`, the molecule was classed as inactive.

In the case of `CC(C)(O)c1cnn2c(-c3ccc(F)c(-c4c(F)cccc4C#N)c3)cnc2n1`, the result was inactive.

Consider `c1ccc2c(c1)oc1ccccc12`, for which the outcome was inactive.

For the molecule `Clc1ccccc1Cl`, the call was inactive.

On to `Nc1ccc(Oc2ccc(N)cc2)cc1`, for which the result was inactive.

With `c1ccc(N=Nc2ccccc2)cc1`, the molecule was classed as inactive.

With `Cc1ccc([N+](=O)[O-])cc1`, the result was inactive.

`Nc1ccc(Cc2ccc(N)cc2)cc1`: the result was inactive.

On to `Clc1ccc(Cl)c(Cl)c1`, for which the call was inactive.

Take `CC(C)(OOC(C)(C)c1ccccc1)c1ccccc1`: the AC50 was 77.6 µM (active).

Consider `c1ccc(NNc2ccccc2)cc1`, for which the result was inactive.

As to `CCOC(=O)[C@]1(c2ccccc2)Oc2ccccc2[C@@H]1N`, the AC50 is 24.5 µM (active).

As for `Cc1ccc(N)c(N)c1`, the outcome was inactive.

In the case of `CCCCCCCCCCCCCN1CC(C)OC(C)C1` (stereo not given), the molecule was classed as inactive.

Take `Clc1ccc(C(c2ccc(Cl)cc2)C(Cl)Cl)cc1`: the AC50 is 44.6 µM (active).

For the molecule `O=[N+]([O-])C(Br)(CO)CO`, the half-maximal activity concentration (AC50) was 74.6 µM (active).

Regarding `CN(C)C(=O)Nc1ccc(Cl)cc1`, the outcome was inactive.

In the case of `CC(C)N(Cc1ccccc1)C(=O)C(C)(C)C`, the outcome was inactive.

`CN(C)c1ccc(C(=O)c2ccc(N(C)C)cc2)cc1`: the result was inactive.

In the case of `O=Cc1ccco1`, the molecule was classed as inactive.

As for `C=CCc1ccc2c(c1)OCO2`, the outcome was inactive.

Regarding `COP(=S)(OC)SCN1C(=O)c2ccccc2C1=O`, the molecule was classed as inactive.

Turning to `CC(O)CCO` (stereo not given), the outcome was inactive.

On to `O=C1CCCO1`, for which the outcome was inactive.

With `CCN(CC)CCO`, the call was inactive.

In the case of `Cc1ccc(N=C=O)cc1N=C=O`, the result was inactive.

Take `CCC(C)c1ccc(O)cc1` (stereo not given): the molecule was classed as inactive.

For the molecule `CCCSC(=O)N(CCC)CCC`, the result was inactive.

`O=C(Nc1ccccc1)c1ccccc1I`: the outcome was inactive.

Consider `C[C@]12C=CC3=C4CCC(=O)C=C4CC[C@H]3[C@@H]1CC[C@@H]2O`, for which the outcome was inactive.

On to `c1ccc(C2CO2)cc1` (stereo not given), for which the call was inactive.

Take `CN(C)[C@@H]1C(=O)C(C(N)=O)=C(O)[C@@]2(O)C(=O)C3=C(O)c4c(O)cccc4[C@@](C)(O)[C@H]3C[C@@H]12`: the call was inactive.

`O=C(N[C@H](c1ccccc1)[C@@H]1CN2CCC1CC2)c1c(Cl)ccc(C(F)(F)F)c1Cl`: the molecule was classed as inactive.

For the molecule `Cn1cc(-c2ccccc2)c(=O)c(-c2cccc(C(F)(F)F)c2)c1`, the outcome was inactive.

As to `Clc1ccc(C(c2ccc(Cl)cc2)C(Cl)(Cl)Cl)cc1`, the call was inactive.
